Legend:
Test in all cases: universal protein binding microarray (PBM); transcription factors of Arabidopsis thaliana; high values mean tight binding
Conditions in all cases: protein: recombinant; tags: GST; chain copies: 2; dsDNA, one strand shown
GST-ANAC092(1-176) = target: T1, GST-ANAC092(1-176) (Arabidopsis thaliana, UniProt Q9FKA0 1-176)
T1 sequence: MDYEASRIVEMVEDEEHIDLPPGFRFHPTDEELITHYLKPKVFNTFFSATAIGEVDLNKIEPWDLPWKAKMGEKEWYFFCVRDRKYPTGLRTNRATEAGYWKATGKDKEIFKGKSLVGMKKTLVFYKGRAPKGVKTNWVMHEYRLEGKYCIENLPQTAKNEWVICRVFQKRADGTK
Procedure, shortened: (§1)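 Binding is expressed as the normalised enrichment score (E-score). Proteins carrying a GST tag, whether NAC-domain, full-length or DNA-binding-domain forms, were induced in cells, and zinc acetate was added for zinc-finger proteins. After purification on glutathione–Sepharose 4B and quantification by A280 or anti-GST western blot, each was applied in duplicate at 200 to 500 nM final to custom all-10-mer Agilent 4 × 180K arrays made double-stranded by primer extension. Gapped and ungapped 8-mers were scored.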

GST-NTL6(1-168) = GST-NTL6(1-168) (Arabidopsis thaliana, UniProt Q9SCK6 1-168)
Sequence of GST-NTL6(1-168) (Q9SCK6 1-168): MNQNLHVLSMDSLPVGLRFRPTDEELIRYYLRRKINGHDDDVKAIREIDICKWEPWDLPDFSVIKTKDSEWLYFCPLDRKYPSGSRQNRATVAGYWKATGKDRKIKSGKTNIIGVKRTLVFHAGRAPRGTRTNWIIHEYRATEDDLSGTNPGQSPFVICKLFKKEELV
Procedure, shortened: as §1

[1] = target: T2, GST-ANAC092(1-285) full length (Arabidopsis thaliana, UniProt Q9FKA0 1-285)
T2 sequence: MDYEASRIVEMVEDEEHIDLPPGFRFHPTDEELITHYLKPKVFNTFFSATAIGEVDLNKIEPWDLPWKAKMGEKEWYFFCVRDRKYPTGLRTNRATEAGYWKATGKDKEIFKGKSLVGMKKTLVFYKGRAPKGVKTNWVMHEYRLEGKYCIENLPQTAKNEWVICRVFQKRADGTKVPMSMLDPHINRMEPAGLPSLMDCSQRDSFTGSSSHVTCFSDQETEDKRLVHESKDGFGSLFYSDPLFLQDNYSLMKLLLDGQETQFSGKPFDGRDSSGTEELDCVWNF
Procedure, shortened: as §1

GST-NST2(1-184) = target: T3, GST-NST2(1-184) (Arabidopsis thaliana, UniProt Q9M274 1-184)
T3 sequence: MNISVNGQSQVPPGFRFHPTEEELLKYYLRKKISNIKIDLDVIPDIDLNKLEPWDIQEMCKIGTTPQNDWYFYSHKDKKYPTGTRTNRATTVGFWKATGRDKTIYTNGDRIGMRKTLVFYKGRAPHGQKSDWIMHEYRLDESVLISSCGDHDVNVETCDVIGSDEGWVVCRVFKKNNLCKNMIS
Procedure, shortened: as §1

GST-NTL8 NAC domain = target: T4, GST-NTL8 NAC domain (Arabidopsis thaliana, UniProt Q9XIN7 14-156)
T4 sequence: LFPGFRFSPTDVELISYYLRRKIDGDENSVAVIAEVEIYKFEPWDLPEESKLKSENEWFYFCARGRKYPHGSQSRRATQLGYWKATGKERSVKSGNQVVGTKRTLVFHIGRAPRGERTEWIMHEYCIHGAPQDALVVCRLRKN
Procedure, shortened: as §1

GST-SND1(1-203) = target: T5, GST-SND1(1-203) (Arabidopsis thaliana, UniProt Q9LPI7 1-203)
T5 sequence: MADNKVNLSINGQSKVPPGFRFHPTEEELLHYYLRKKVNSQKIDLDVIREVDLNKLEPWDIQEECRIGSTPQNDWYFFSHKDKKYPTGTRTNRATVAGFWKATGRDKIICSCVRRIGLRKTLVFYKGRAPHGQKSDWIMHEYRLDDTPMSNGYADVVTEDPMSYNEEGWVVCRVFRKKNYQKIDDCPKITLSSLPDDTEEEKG
Procedure, shortened: as §1

GST-VND3 NAC domain = target: T6, GST-VND3 NAC domain (Arabidopsis thaliana, UniProt Q9FH59 12-162)
T6 sequence: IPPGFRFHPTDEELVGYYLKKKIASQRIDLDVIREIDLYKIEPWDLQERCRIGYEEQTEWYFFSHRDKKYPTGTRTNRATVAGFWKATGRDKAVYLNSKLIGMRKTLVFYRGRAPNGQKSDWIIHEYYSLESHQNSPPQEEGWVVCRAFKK
Procedure, shortened: as §1

GST-VND7 NAC domain = target: T7, GST-VND7 NAC domain (Arabidopsis thaliana, UniProt Q9C8W9 9-158)
T7 sequence: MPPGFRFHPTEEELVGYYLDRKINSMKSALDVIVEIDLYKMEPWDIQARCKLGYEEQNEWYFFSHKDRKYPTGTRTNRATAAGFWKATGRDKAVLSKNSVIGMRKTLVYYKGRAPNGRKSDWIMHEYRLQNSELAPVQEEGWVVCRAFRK
Procedure, shortened: as §1

GST-ANAC019 NAC domain = target: T8, GST-ANAC019 NAC domain (Arabidopsis thaliana, UniProt Q9C932 14-162)
T8 sequence: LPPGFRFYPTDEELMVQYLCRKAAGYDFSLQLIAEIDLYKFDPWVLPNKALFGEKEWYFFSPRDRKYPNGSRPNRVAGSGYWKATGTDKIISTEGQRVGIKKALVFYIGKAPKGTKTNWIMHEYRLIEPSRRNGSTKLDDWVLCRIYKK
Procedure, shortened: as §1

GST-ANAC055(1-171) = target: T9, GST-ANAC055(1-171) (Arabidopsis thaliana, UniProt Q9LDY8 1-171)
T9 sequence: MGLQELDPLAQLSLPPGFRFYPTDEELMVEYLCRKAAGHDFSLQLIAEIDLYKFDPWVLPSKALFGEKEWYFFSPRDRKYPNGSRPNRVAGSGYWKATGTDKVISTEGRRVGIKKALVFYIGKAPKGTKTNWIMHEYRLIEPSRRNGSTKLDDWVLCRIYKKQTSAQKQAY
Procedure, shortened: as §1

GST-ATAF1 NAC domain = target: T10, GST-ATAF1 NAC domain (Arabidopsis thaliana, UniProt Q39013 7-158)
T10 sequence: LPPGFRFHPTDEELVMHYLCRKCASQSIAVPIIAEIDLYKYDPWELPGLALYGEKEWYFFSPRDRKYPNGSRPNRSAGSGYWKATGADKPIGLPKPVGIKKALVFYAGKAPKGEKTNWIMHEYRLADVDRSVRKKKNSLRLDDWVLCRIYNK
Procedure, shortened: as §1

GST-NAP(1-166) = target: T11, GST-NAP(1-166) (Arabidopsis thaliana, UniProt O49255 1-166)
T11 sequence: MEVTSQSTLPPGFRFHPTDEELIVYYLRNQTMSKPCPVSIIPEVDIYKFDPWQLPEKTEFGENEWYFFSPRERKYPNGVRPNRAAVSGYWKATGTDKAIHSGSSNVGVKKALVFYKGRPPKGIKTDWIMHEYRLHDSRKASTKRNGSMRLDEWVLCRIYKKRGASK
Procedure, shortened: as §1

Sequence | binding signal (GST-ANAC092(1-176)) [E-score] | binding signal (GST-NTL6(1-168)) [E-score] | binding signal [1] [E-score] | binding signal (GST-NST2(1-184)) [E-score] | binding signal (GST-NTL8 NAC domain) [E-score] | binding signal (GST-SND1(1-203)) [E-score] | binding signal (GST-VND3 NAC domain) [E-score] | binding signal (GST-VND7 NAC domain) [E-score] | binding signal (GST-ANAC019 NAC domain) [E-score] | binding signal (GST-ANAC055(1-171)) [E-score] | binding signal (GST-ATAF1 NAC domain) [E-score] | binding signal (GST-NAP(1-166)) [E-score]
ATTGCTTA | 0.273 | 0.423 | 0.319 | 0.288 | 0.0937 | 0.457 | 0.16 | 0.172 | – | – | – | –
ATGCCGTG | 0.417 | – | 0.443 | – | – | 0.111 | 0.399 | 0.447 | 0.453 | 0.418 | 0.35 | 0.397
ACGTTAGC | 0.377 | – | 0.406 | 0.166 | – | 0.343 | 0.183 | 0.128 | 0.144 | 0.0938 | 0.213 | 0.0584
ATTTCGTG | 0.389 | – | 0.422 | 0.136 | – | 0.109 | 0.191 | 0.157 | 0.174 | 0.22 | 0.154 | 0.133
GTACGGAA | 0.349 | – | 0.376 | 0.138 | – | 0.221 | 0.42 | 0.425 | 0.458 | 0.43 | 0.369 | 0.396
CGACACGC | 0.316 | – | 0.403 | – | – | 0.134 | 0.138 | 0.198 | 0.246 | 0.131 | 0.188 | 0.194
GCGTGTTA | 0.415 | – | 0.432 | 0.178 | – | 0.199 | 0.212 | 0.113 | 0.214 | 0.174 | 0.141 | 0.227
ACACGCGA | 0.461 | 0.125 | 0.478 | 0.212 | – | 0.309 | 0.0551 | 0.124 | – | – | – | 0.147
TATACGCA | 0.311 | – | 0.4 | 0.243 | – | 0.298 | 0.29 | 0.102 | 0.232 | 0.32 | 0.231 | 0.25
GCACGTTA | 0.433 | – | 0.464 | 0.234 | – | 0.369 | 0.217 | 0.246 | 0.153 | 0.205 | 0.226 | 0.222
TCACGGAA | 0.363 | – | 0.381 | – | – | 0.219 | 0.381 | 0.436 | 0.465 | 0.432 | 0.332 | 0.383
GACGTGTA | 0.409 | – | 0.437 | 0.193 | – | 0.229 | 0.354 | 0.338 | 0.354 | 0.341 | 0.291 | 0.327
GAAGCAAC | 0.372 | 0.399 | 0.417 | 0.282 | 0.416 | 0.443 | 0.0788 | 0.228 | – | 0.142 | 0.103 | –
TGCGTGAA | 0.325 | – | 0.414 | 0.198 | – | 0.338 | 0.281 | 0.263 | 0.327 | 0.258 | 0.234 | 0.189
AGCGTAAG | 0.191 | 0.0608 | 0.312 | 0.172 | 0.0559 | 0.4 | 0.131 | 0.141 | – | 0.0588 | 0.0897 | –
CACGCATC | 0.396 | – | 0.44 | 0.125 | – | 0.296 | 0.239 | 0.232 | 0.334 | 0.291 | 0.235 | 0.309

Sequence | binding signal (GST-ANAC092(1-176)) [E-score] | binding signal (GST-NTL6(1-168)) [E-score] | binding signal [1] [E-score] | binding signal (GST-NST2(1-184)) [E-score] | binding signal (GST-NTL8 NAC domain) [E-score] | binding signal (GST-SND1(1-203)) [E-score] | binding signal (GST-VND3 NAC domain) [E-score] | binding signal (GST-VND7 NAC domain) [E-score] | binding signal (GST-ANAC019 NAC domain) [E-score] | binding signal (GST-ANAC055(1-171)) [E-score] | binding signal (GST-ATAF1 NAC domain) [E-score] | binding signal (GST-NAP(1-166)) [E-score]
AGCGTGTC | 0.398 | – | 0.432 | 0.107 | – | 0.131 | 0.156 | 0.208 | 0.206 | 0.174 | 0.165 | 0.0924
GGACGCAA | 0.411 | – | 0.437 | 0.107 | – | 0.25 | 0.0908 | 0.0578 | 0.155 | 0.0669 | 0.0919 | 0.303
CACGTCAC | 0.445 | – | 0.464 | 0.217 | – | 0.328 | 0.362 | 0.395 | 0.4 | 0.396 | 0.374 | 0.344
AGAGGAAA | 0.115 | 0.126 | 0.0695 | – | 0.45 | 0.144 | 0.0951 | 0.0583 | – | – | 0.0666 | –
CTAACGTA | 0.323 | – | 0.391 | 0.277 | – | 0.426 | 0.25 | 0.165 | 0.0668 | 0.216 | 0.29 | 0.173
AAGGGAAA | 0.195 | 0.166 | 0.0848 | – | 0.476 | 0.117 | 0.0609 | 0.0885 | – | – | 0.166 | –
ACGTCTCT | 0.0939 | – | 0.243 | 0.175 | – | 0.0793 | 0.418 | 0.442 | 0.451 | 0.412 | 0.452 | 0.381
GTACGCCA | 0.379 | – | 0.45 | 0.225 | – | 0.398 | 0.07 | 0.114 | 0.139 | 0.153 | 0.121 | 0.0526
ACGGCACG | 0.34 | – | 0.404 | 0.133 | – | 0.0651 | 0.217 | 0.233 | 0.291 | 0.34 | 0.286 | 0.324
TACACGTA | 0.382 | – | 0.411 | 0.198 | – | 0.251 | 0.375 | 0.406 | 0.286 | 0.361 | 0.322 | 0.386
GTTACGCA | 0.338 | – | 0.363 | 0.219 | – | 0.422 | 0.317 | 0.215 | 0.301 | 0.189 | 0.2 | 0.263
GCACGCAA | 0.492 | – | 0.493 | 0.405 | – | 0.456 | 0.438 | 0.431 | 0.458 | 0.396 | 0.277 | 0.423
AAACACGC | 0.415 | – | 0.442 | 0.198 | – | 0.259 | 0.201 | 0.21 | 0.261 | 0.262 | 0.233 | 0.225
GATGCGTA | 0.368 | – | 0.416 | 0.185 | – | 0.415 | 0.267 | 0.186 | 0.216 | 0.227 | 0.239 | 0.182
GCGTGTGA | 0.374 | – | 0.419 | 0.189 | – | 0.17 | 0.14 | 0.0819 | 0.191 | 0.23 | 0.226 | 0.145

— PMC4081100, “A DNA-binding-site landscape and regulatory network analysis for NAC transcription factors in Arabidopsis thaliana”
